Measurements reported in publication PMC13494018.
A number with no mark means an inactive call. No rule for the calls is given here.

Biological target: VTCN1, Q7Z7D3
Sequence (Q7Z7D3 whole entry): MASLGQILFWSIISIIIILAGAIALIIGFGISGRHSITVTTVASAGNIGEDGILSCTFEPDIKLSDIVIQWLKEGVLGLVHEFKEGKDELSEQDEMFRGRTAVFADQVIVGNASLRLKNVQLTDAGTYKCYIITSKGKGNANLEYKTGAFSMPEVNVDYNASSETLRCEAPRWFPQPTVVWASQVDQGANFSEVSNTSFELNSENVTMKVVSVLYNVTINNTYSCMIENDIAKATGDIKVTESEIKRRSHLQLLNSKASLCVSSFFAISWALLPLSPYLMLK

B1: design_604_3e0b3014-b333-46f1-8adc-d7f0bf8048fa_2206_dldesign_0_cycle1_af2pred (protein)
chain: NELEKLKEEIKKEGEKKLKEVEEKYKEAKKLLKEDKEKGLKLLAETAGKAYEYAAEFEVLSKKVPEAAEYAKKLRAKAKEIRKLAEEA
binding in a display sort: not found

B2: design_604_3e0b3014-b333-46f1-8adc-d7f0bf8048fa_2312_dldesign_0_cycle1_af2pred (protein)
chain: MEEVEKLKKEAEKAAKEAEKAVERIKDPKTAKEALKEASKELAKLYELAAELEHLPEGKEAGKEVREKAKKLREEAKKAWAAQLAA
binding in a display sort: not found

B3: design_605_6ebdab39-eaab-4492-afcb-164e20c3b25e_558_dldesign_0_cycle1_af2pred (protein)
chain: EEEKKLVELLHEAQELAAEAEFYSKKDKEKSKEYIEKATKKIEEAAKLAGFEPIKAKNVEDLKEVLKEAIKKASERIKERKA
binding in a display sort: not found

B4: design_605_6ebdab39-eaab-4492-afcb-164e20c3b25e_445_dldesign_0_cycle1_af2pred (protein)
chain: AKEKALIDLQIAEQMAEAAKEGYAGTAAAKRAAKAAKRAIKLDPSLAEEAVKIMKELAKAAAKQDPEAGKVAAKELKEVEKEAKKVKE
binding in a display sort: not found

B5: design_605_6ebdab39-eaab-4492-afcb-164e20c3b25e_648_dldesign_0_cycle1_af2pred (protein)
chain: AEAEELKKKASQYLMEAFDTGSEEELKKAIEYAEKAAEAASEEEGKKILEEKEKMKKGFERFLKAYKEAQKKAEE
binding in a display sort: not found

B6: design_604_3e0b3014-b333-46f1-8adc-d7f0bf8048fa_2309_dldesign_0_cycle1_af2pred (protein)
chain: SHELLQQAIEELTAAEAEARRAAKIAEKKDKELAKKAKELAKKARELRKELIEKAKAGEATDEYIEEVLKKAKELEKEAKKILKEL
binding in a display sort: not found

B7: design_605_6ebdab39-eaab-4492-afcb-164e20c3b25e_737_dldesign_0_cycle1_af2pred (protein)
chain: MEELKEQIKEIKEKAEEILKNKETASLGILAESNAEDAEKLLKAGEADPSTKEKNVAEAKKFLKAAKEYAEKGLELMKKLK
binding in a display sort: not found

B8: design_605_6ebdab39-eaab-4492-afcb-164e20c3b25e_729_dldesign_0_cycle1_af2pred (protein)
chain: SSSKETSEFNRELQKRARAAGEELEKKSKNPEAGKEAKKLLSNGLMESFDKSSKEEAKAALDKAIAEAKKHVEEAS
binding in a display sort: not found

B9: design_604_3e0b3014-b333-46f1-8adc-d7f0bf8048fa_1973_dldesign_0_cycle1_af2pred (protein)
chain: MAEKEAKAKKLMAEGYSKVYEAAALARVDPEEGKKEWEEVVEKYTKELEKLDPEKGKELKEKAEKLLEKAL
binding in a display sort: not found

B10: design_604_3e0b3014-b333-46f1-8adc-d7f0bf8048fa_2314_dldesign_0_cycle1_af2pred (protein)
chain: EKEKRKEAIEKAEKVSTRIAKDIDTPEAKKIEELTKEAAEKALENVDNPEEVVKIMKEAAEEAAKDPEMEAVALVWKNAADFIK
binding in a display sort: not found

B11: design_605_6ebdab39-eaab-4492-afcb-164e20c3b25e_758_dldesign_0_cycle1_af2pred (protein)
chain: SEYFKEAVDVASKIVRAYHALAAVFPETAAQLEADGDAKVDKVMAAAELAEKDPEKGKAELEKQKAEAEKIKAEADKAAAAAR
binding in a display sort: not found

B12: design_605_6ebdab39-eaab-4492-afcb-164e20c3b25e_258_dldesign_0_cycle1_af2pred (protein)
chain: KAKELSKIVHEGFQAAKELELLAKKDPRMKPAAEEAEKLRKKAVEAAKAGDYEKAAEYAKKLKELAEKALKEYE
binding in a display sort: not found

B13: design_605_6ebdab39-eaab-4492-afcb-164e20c3b25e_565_dldesign_0_cycle1_af2pred (protein)
chain: AVEKTIAELLKAASAAIIELFDDPEKGRAKLAEVLAKAEAAAKAASPKDAAKIQAALDEMKKRGEAAIKRVEEDEKIAK
binding in a display sort: not found

B14: design_605_6ebdab39-eaab-4492-afcb-164e20c3b25e_437_dldesign_0_cycle1_af2pred (protein)
chain: MKEEAEEAKKRAEAIKKAAKEDPDKAAALIAKGFASPLAAAVKAAPPETRAEAAAQAAKVATRILENEARSYERTAN
binding in a display sort: not found

B15: design_604_3e0b3014-b333-46f1-8adc-d7f0bf8048fa_2086_dldesign_0_cycle1_af2pred (protein)
chain: SAAAEKNVALASGTFKRLLEFPEEEQVATIADSIRANPAAADYFAAAAKADKENGPKLKKVLDIAAAKVAAA
binding in a display sort: not found

B16: design_605_6ebdab39-eaab-4492-afcb-164e20c3b25e_165_dldesign_0_cycle1_af2pred (protein)
chain: AAAAEAAAKEAAAKLAIAEARALIRAGRANPKFGVELALEGAKIAREAAKKNPAMKEELEKTAKEAEKEAKKLA
binding in a display sort: not found

B17: design_605_6ebdab39-eaab-4492-afcb-164e20c3b25e_390_dldesign_0_cycle1_af2pred (protein)
chain: KEEKVEEVKKKMEESSLAEAVFIGIEAVMEFTKDAPEYMRKIVKAGRKGGEEGDEEKAKKEMAEIVKKAAE
binding in a display sort: not found

B18: design_604_3e0b3014-b333-46f1-8adc-d7f0bf8048fa_2138_dldesign_0_cycle1_af2pred (protein)
chain: GEELIKRAEEVIERAEKVRKEDPSLAKEANEAISTAEQAKQAAENAVKAAADPEKAKEFKEAAEKYLEKAEKRVEELEKKVKE
binding in a display sort: not found

B19: design_605_6ebdab39-eaab-4492-afcb-164e20c3b25e_689_dldesign_0_cycle1_af2pred (protein)
chain: GAAQEEADKALEKAGKILKEAEKLAKEAAKIGTEEEAKELEELIKKAKELLEKGKASTPEEKKKLAVEAAEYAHEARALAKHILASK
binding in a display sort: not found

B20: design_605_6ebdab39-eaab-4492-afcb-164e20c3b25e_661_dldesign_0_cycle1_af2pred (protein)
chain: MEEFEKLVKEAEKLIKKALESKDKEERKKLVEEAKEVLKKAQKLGKELAAKSTPEEAKEIVEKMHELHEKLAEAKQKAS
binding in a display sort: not found

B21: design_605_6ebdab39-eaab-4492-afcb-164e20c3b25e_2_dldesign_0_cycle1_af2pred (protein)
chain: SAVKEEAKKIIDEALDAGFEDPEKGRALAEEAYKLLASVPELAALGEEALKKVNAIIDRFEEATKKAEESRK
binding in a display sort: not found

B22: design_605_6ebdab39-eaab-4492-afcb-164e20c3b25e_593_dldesign_0_cycle1_af2pred (protein)
chain: EVEAKASEVAARARQVIAEAEYLERRAKKEGDKEKEKKAKEAKELAEKALELIKKGGLEGVEKAEKLVEEAEKLLEE
binding in a display sort: not found

B23: design_604_3e0b3014-b333-46f1-8adc-d7f0bf8048fa_1949_dldesign_0_cycle1_af2pred (protein)
chain: AEKYKKKMAEAAHLYADLAMEGKPEEGEKEADAIIEKALKEGKAAGDGEAAEAAAKEARATMEYLKKTMEEADKRNK
binding in a display sort: not found

B24: design_605_6ebdab39-eaab-4492-afcb-164e20c3b25e_501_dldesign_0_cycle1_af2pred (protein)
chain: AAAEEAAKKALKELKEEAKKLVEEAKKSNAEEAKKKRKEVVELGKEYAEKAAASPEVQKEIAKVVHEAQEELAEAAFEHSRKEKE
binding in a display sort: not found

B25: design_604_3e0b3014-b333-46f1-8adc-d7f0bf8048fa_2199_dldesign_0_cycle1_af2pred (protein)
chain: DAAVKAEASKVAAEAYEVIAEIEKLDPEKGKELRKKLKEARKKAKEDPKAGLAALKEVLEESKKELEKLKKEEKEKE
binding in a display sort: not found

B26: design_604_3e0b3014-b333-46f1-8adc-d7f0bf8048fa_2182_dldesign_0_cycle1_af2pred (protein)
chain: EEEEKKQKAVEKAKEAAKRLKEVYEKAPEELKPIVKDALDKVEAYAELAELNDAEIAEKAAKRAEKIAEEAIKKVE
binding in a display sort: not found

B27: design_604_3e0b3014-b333-46f1-8adc-d7f0bf8048fa_2472_dldesign_0_cycle1_af2pred (protein)
chain: EEEKKLTDEAIKEAKKLFAKAGAEEDAKEVAEKARKEGVSAGLSKALSLAEYYKAEGNEKKAEAAEKAAEALADALIKIRKAKRE
binding in a display sort: not found

B28: design_605_6ebdab39-eaab-4492-afcb-164e20c3b25e_50_dldesign_0_cycle1_af2pred (protein)
chain: DEKIEELREAILESAKSGGETVEEVAKLAKELGLTSAEVMLAALEAAEELPEKRELAREIGRRIAAAVLA
binding in a display sort: not found

B29: design_604_3e0b3014-b333-46f1-8adc-d7f0bf8048fa_2376_dldesign_0_cycle1_af2pred (protein)
chain: EEFEKAKKELKEAAEEAKKIDPEVGKEAKKIAEKATKVADSIIEKVGERAKPIATDILKNAKEKIKKLTEKRKKEKEA
binding in a display sort: not found

B30: design_605_6ebdab39-eaab-4492-afcb-164e20c3b25e_250_dldesign_0_cycle1_af2pred (protein)
chain: AAAAAAARLAAGLAAAAKFVEEATKKAREIAAKKTPEESAKAKAEVEEYEAMARDALAMGNAAGARSIARLALEKVS
binding in a display sort: not found

B31: design_605_6ebdab39-eaab-4492-afcb-164e20c3b25e_494_dldesign_0_cycle1_af2pred (protein)
chain: AEALEKGKAASAALDANIATGFATAEKTGDKAAAGAAAVAATAEAGAAIGPEAAEKGRRVMTSIFDGYVKA
binding in a display sort: not found

B32: design_605_6ebdab39-eaab-4492-afcb-164e20c3b25e_16_dldesign_0_cycle1_af2pred (protein)
chain: AAAAHAKAVAEAKEEMKETIKEEAKKAKEKNEEAGKESLEFGKELLEFFEKSMEKVKDPKEAKKGGERGKKIIKKNAEAITKAIT
binding in a display sort: not found

B33: design_604_3e0b3014-b333-46f1-8adc-d7f0bf8048fa_1994_dldesign_0_cycle1_af2pred (protein)
chain: DNKKTVEALSKVNRLGKEAGEAPKEETMKLVEEGVKYAKEEAKKLKDPDYKKYLIDRGKELEENAKKYLA
binding in a display sort: not found

B34: design_604_3e0b3014-b333-46f1-8adc-d7f0bf8048fa_2008_dldesign_0_cycle1_af2pred (protein)
chain: SSLEEAKKAKELAEELKKKVKELAKEAKADPSKAAEAAKVAKAIGEEAKELGKKYPEAAKYADAVAEYALHAAEQLEKLA
binding in a display sort: not found

B35: design_605_6ebdab39-eaab-4492-afcb-164e20c3b25e_768_dldesign_0_cycle1_af2pred (protein)
chain: DIAKLAEKAAKALKKAAEEGLEALAKAAALVQEARAEAKFKGLKEVAELLEKALKLAREAGKTEDEEERKALAEKAAKYAEEAAKKAK
binding in a display sort: not found

B36: design_605_6ebdab39-eaab-4492-afcb-164e20c3b25e_707_dldesign_0_cycle1_af2pred (protein)
chain: MKKQAIELAEEAKELMEKEGATPEAVALASSALRTAGFPRELAEEVREAYKKDKEEGEKKLKEAVKLVLERAKKK
binding in a display sort: not found

B37: design_605_6ebdab39-eaab-4492-afcb-164e20c3b25e_178_dldesign_0_cycle1_af2pred (protein)
chain: MSEEIKKKAEEIVEEALKKAEAAPTVEEAQAILDEALDKAVSLGKTIEEKKYAADLVSKARKKLREVWKAR
binding in a display sort: not found

B38: design_605_6ebdab39-eaab-4492-afcb-164e20c3b25e_128_dldesign_0_cycle1_af2pred (protein)
chain: MEEKKAEEKKLKEKKEEAKEYLRRAKRAMGRAMVKGDEEAFELAEEAVYLAHLAIKDPKYIEEAKKKTEEAEKRVEA
binding in a display sort: not found
